Results published in PubChem BioAssay (Tox21).
Several values for one entry are separate records, joined by “and”; a condition that tells them apart may be missing. Identical values can stand only once. Results filed as inconclusive are left out. Where a call stands in place of a potency, no number is given. Where a structure was tested more than once in an assay, its records may differ in their call. Activity calls are given as the source filed them. Unless noted, calls follow the shape of the dose curve; as a rule, active = well fitted curve in the direction sought with a large enough effect in the repeat runs; inconclusive = weak or mixed curves; inactive = no such curve, though single readings can be large; an effect the other way counts as inactive or inconclusive.

What was measured:
[1] = qHTS assay to identify small molecule agonists of the progesterone receptor (PR) signaling pathway - cell viability counter screen (AID 1346799; calls by dose curve; also: nearly all actives have a fitted effect of over 45% in size; also: potency is read from the fitted curve at half-maximal effect)
How it was run: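 Here, 3,000 PR-UAS-bla HEK293T cells per well were treated with compounds for 16 hr after a 6 hr preincubation at 37C and 5% CO2; cell viability is the CellTiter-Glo luminescence signal.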

[2] = qHTS assay to identify small molecule antagonists of the TGF-beta/Smad signaling pathway - cell viability counter screen (AID 1346824); also: nearly all actives have a fitted effect of over 50% in size; also: potency is read from the fitted curve at half-maximal effect
How it was run: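 SBE-bla HEK 293T cells, incubated overnight, then compound plus 0.25 ng/mL TGF-beta1 (stock added) for 5 hr at 37 C. Viability was read in the same wells by CellTiter-Glo luminescence after 30 min at room temperature.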

[3] = qHTS assay to identify small molecule agonists of the TGF-beta/Smad signaling pathway - cell viability counter screen (AID 1346829); also: nearly all actives have a fitted effect of over 45% in size; also: potency is read from the fitted curve at half-maximal effect
How it was run: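 In parallel with the Smad reporter read, viability of HEK 293T cells stably carrying SBE-bla is quantified by ATP luminescence following 5 hr compound treatment.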

[4] = Caspase-3/7 induction in HepG2 cells by small molecules, qHTS assay (AID 1346978); also: nearly all actives have a fitted effect of over 15% in size
How it was run: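 Wild-type HepG2 cells, 2,000/well, settled 5 hr at 37 C and 5% CO2, then compound-treated for 17 hr; caspase-3/7 activity read by luminescent Caspase-Glo 3/7 after 30 min at room temperature.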

[5] = Caspase-3/7 induction in CHO-K1 cells by small molecules, qHTS cell viability counter screen (AID 1346979); also: nearly all actives have a fitted effect of over 35% in size; also: potency is read from the fitted curve at half-maximal effect
How it was run: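 CellTiter-Fluor viability check, qHTS format: wild-type CHO-K1, 16hr compound treatment, 1hr reagent incubation, fluorescence read.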

[6] = Caspase-3/7 induction in CHO-K1 cells by small molecules, qHTS assay (AID 1346980); also: nearly all actives have a fitted effect of over 15% in size
How it was run: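 Wild-type CHO-K1 cells exposed to compounds for 17hr at 37 C, 5% CO2. Caspase-3/7 activity then measured by Caspase-Glo 3/7 luminescence after 30min at room temperature.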

[7] = Caspase-3/7 induction in HepG2 cells by small molecules, qHTS cell viability counter screen (AID 1346981); also: nearly all actives have a fitted effect of over 30% in size; also: potency is read from the fitted curve at half-maximal effect
How it was run: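 Fluorescence read-out of live-cell protease activity (CellTiter-Fluor) after 1 hr with reagent. This was measured in the same wells as the caspase-3/7 luminescence, on HepG2 cells exposed to DMSO-dissolved compounds for 16 hr at 37 C.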

[8] = target: Nuclear receptor subfamily 1 group I member 2 (Homo sapiens) (UniProt O75469); test: Human pregnane X receptor (PXR) small molecule agonists, qHTS assay (AID 1346982); also: nearly all actives have a fitted effect of over 35% in size; also: potency is read from the fitted curve at half-maximal effect
Sequence of Nuclear receptor subfamily 1 group I member 2 (Homo sapiens) (O75469 whole entry, looked up): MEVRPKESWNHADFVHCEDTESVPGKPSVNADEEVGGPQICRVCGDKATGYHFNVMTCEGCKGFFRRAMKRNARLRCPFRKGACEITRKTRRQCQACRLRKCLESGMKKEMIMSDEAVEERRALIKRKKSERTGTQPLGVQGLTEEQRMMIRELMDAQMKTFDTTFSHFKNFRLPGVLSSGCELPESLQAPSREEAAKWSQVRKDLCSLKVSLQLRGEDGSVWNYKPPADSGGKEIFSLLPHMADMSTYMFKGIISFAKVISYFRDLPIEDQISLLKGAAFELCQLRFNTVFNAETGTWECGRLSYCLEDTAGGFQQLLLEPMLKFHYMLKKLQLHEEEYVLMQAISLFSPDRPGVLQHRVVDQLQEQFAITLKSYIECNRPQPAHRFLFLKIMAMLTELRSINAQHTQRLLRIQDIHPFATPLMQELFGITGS
How it was run: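 HepG2 PXR-Luc reporter line, 5% charcoal-stripped FBS; 5 hr pre-incubation, compound (DMSO) 24 hr at 37 C/5% CO2; ONE-Glo 30 min RT; luminescence read-out.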

[9] = target: Progesterone receptor (Homo sapiens) (UniProt P06401); test: qHTS assay to identify small molecule agonists of the progesterone receptor (PR) signaling pathway (AID 1346784; calls by dose curve; also: nearly all actives have a fitted effect of over 30% in size)
Sequence of Progesterone receptor (Homo sapiens) (P06401 whole entry, looked up): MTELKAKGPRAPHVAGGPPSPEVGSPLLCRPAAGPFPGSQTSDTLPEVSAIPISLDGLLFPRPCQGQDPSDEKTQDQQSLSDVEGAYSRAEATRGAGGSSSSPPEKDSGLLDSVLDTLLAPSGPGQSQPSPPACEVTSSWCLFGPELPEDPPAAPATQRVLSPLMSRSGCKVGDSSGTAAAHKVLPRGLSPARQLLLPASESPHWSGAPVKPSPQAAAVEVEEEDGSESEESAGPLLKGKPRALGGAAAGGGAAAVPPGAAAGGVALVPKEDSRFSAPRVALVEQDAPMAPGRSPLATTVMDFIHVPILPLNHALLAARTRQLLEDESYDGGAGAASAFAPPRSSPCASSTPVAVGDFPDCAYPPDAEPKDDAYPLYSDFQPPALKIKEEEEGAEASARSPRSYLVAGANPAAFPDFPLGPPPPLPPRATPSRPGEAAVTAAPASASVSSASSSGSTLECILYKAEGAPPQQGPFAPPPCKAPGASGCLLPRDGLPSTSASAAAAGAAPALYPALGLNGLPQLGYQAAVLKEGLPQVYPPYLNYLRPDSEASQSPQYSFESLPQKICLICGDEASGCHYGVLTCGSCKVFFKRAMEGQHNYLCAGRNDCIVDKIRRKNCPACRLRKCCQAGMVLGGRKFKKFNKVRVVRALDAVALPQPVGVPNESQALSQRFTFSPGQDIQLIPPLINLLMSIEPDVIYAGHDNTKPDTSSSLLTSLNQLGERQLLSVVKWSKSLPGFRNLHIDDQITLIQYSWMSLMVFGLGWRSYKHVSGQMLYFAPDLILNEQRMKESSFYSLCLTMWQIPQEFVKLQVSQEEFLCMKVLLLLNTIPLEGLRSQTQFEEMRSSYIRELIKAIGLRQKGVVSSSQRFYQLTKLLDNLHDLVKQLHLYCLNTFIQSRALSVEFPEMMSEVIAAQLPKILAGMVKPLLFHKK
How it was run: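 Compounds were tested for PR agonism in HEK 293T cells bearing a beta-lactamase gene under UAS control. Treatment lasted 16 hr at 37C; signal came from fluorescence of a FRET substrate.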

[10] = qHTS assay to identify small molecule agonists of the TGF-beta/Smad signaling pathway (AID 1346859; active = well fitted activation curve with a large enough effect in the signal ratio in the repeat runs, not every such curve was filed as active; the % refers to the signal ratio; also: series mostly up to about 77 µM)
How it was run: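 Each well held 4,000 SBE-bla HEK 293T cells incubated overnight before compound addition; 5 hr later the cleavable FRET substrate went on for 2 hr at room temperature, and fluorescence was read at two emissions.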

[11] = target: Thyrotropin-releasing hormone receptor (Homo sapiens) (UniProt P34981); test: qHTS assay to identify small molecule antagonists of the thyrotropin-releasing hormone receptor (TRHR) signaling pathway (AID 1346877; active = well fitted inhibition curve with a large enough effect in the repeat runs, not every such curve was filed as active; also: series mostly up to about 51 µM)
Sequence of Thyrotropin-releasing hormone receptor (Homo sapiens) (P34981 whole entry, looked up): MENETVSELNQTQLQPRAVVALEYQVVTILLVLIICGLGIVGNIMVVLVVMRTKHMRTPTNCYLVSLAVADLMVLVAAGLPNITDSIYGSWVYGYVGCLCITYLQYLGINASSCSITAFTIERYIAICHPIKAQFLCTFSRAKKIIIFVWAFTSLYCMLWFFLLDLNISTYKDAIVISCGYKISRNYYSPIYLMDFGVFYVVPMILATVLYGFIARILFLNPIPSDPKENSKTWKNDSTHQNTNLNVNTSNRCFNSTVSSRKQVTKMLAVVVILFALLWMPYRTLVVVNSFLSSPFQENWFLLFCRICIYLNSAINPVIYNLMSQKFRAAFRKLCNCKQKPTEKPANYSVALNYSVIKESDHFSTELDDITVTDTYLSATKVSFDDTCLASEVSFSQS
How it was run: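 HEK293/TRHR cells, 18 h, 37 °C; Ca2+ dye 2 h; cpd 5 min RT; TRH 1 nM final; fluorescence read 3 min, 1 s intervals; 15 concs, triplicate.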

[12] = target: Thyrotropin-releasing hormone receptor (Homo sapiens) (UniProt P34981); test: qHTS assay to identify small molecule agonists of the thyrotropin-releasing hormone receptor (TRHR) signaling pathway (AID 1346891; calls by dose curve; also: series mostly up to about 58 µM)
How it was run: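 Screening of agonists relied on calcium signalling in HEK293 cells expressing human TRHR: dye loading 2 h at 37 °C preceded compound addition and a 3-min fluorescence time course.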

[13] = Human pregnane X receptor (PXR) small molecule agonists, qHTS cell viability counter screen (AID 1346977); also: nearly all actives have a fitted effect of over 50% in size; also: potency is read from the fitted curve at half-maximal effect
How it was run: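 Tox21 qHTS format; PXR-Luc HepG2, 2,000/well, charcoal-stripped FBS 5%. Cpd exposure 24hr. Read: CellTiter-Fluor fluorescence, multiplexed with luciferase.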

[14] = target: Cytochrome P450 2D6 (Homo sapiens) (UniProt P10635); test: Cytochrome P450 Family 2 Subfamily D Member 6 (CYP2D6) small molecule antagonists: luciferase reporter qHTS assay (AID 1671196); also: nearly all actives have a fitted effect of over 50% in size; also: potency is read from the fitted curve at half-maximal effect
Sequence of Cytochrome P450 2D6 (Homo sapiens) (P10635 whole entry, looked up): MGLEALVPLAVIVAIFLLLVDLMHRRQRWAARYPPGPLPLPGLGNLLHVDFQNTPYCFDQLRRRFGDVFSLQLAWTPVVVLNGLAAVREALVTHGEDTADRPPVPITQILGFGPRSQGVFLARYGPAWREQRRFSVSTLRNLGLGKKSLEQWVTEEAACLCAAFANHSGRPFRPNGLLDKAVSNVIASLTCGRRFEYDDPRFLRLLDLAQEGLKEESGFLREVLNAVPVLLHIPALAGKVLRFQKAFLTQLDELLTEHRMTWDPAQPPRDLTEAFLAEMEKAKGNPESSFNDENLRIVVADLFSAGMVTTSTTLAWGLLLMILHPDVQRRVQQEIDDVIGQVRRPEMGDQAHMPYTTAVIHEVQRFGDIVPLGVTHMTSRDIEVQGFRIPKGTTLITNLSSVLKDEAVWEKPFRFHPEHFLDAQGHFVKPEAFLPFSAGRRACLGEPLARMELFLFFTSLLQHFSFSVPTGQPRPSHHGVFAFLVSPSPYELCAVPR
How it was run: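 Luminogenic proluciferin substrate, CYP2D6 enzyme; 10 min RT preincubation with compound, NADPH regeneration system added, 1 h RT. Stop/detection reagent, 20 min RT, luminescence read (RLU). Signal proportional to CYP activity.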

[15] = target: Nuclear receptor subfamily 1 group I member 2 (Rattus norvegicus) (UniProt Q9R1A7); test: Rat pregnane X receptor (rPXR) activation by small molecules, qHTS assay (AID 1346983); conditions: rPXR luciferase reporter cells, One-Glo luminescence, 24 h; stronger effect = higher value; also: nearly all actives have a fitted effect of over 20% in size
Sequence of Nuclear receptor subfamily 1 group I member 2 (Rattus norvegicus) (Q9R1A7 whole entry, looked up): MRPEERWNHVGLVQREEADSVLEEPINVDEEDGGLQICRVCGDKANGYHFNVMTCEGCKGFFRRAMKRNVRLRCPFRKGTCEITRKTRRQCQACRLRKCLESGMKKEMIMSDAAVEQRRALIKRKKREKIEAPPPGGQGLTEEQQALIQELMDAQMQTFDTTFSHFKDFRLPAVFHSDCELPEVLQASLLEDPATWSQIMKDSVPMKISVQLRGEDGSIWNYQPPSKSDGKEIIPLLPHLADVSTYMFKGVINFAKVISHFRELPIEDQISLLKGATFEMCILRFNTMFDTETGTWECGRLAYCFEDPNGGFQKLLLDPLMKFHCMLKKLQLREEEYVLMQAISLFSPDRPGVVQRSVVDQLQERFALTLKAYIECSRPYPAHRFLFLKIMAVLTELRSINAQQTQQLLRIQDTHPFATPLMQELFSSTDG
How it was run: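 Cell-based rPXR activation assay: rPXR cells, 2,000 per well, rested 5hr at 37 C, then exposed to compounds in DMSO for 24 hr at 37 C. Luciferase activity read by One-Glo luminescence after 30 min at room temperature.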

[16] = qHTS assay to identify small molecule antagonists of the progesterone receptor (PR) signaling pathway - cell viability counter screen (AID 1346798); also: series mostly up to about 92 µM; nearly all actives have a fitted effect of over 50% in size
How it was run: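 Following a 4 hr attachment, PR-UAS-bla HEK293T cells in charcoal-stripped FBS medium were exposed to compounds with R5020 for 16 hr; CellTiter-Glo was added and luminescence read after 30 min at room temperature.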

[17] = target: Progesterone receptor (Homo sapiens) (UniProt P06401); test: qHTS assay to identify small molecule antagonists of the progesterone receptor (PR) signaling pathway (AID 1346795; active = well fitted inhibition curve with a large enough effect in the signal ratio in the repeat runs, not every such curve was filed as active; the % refers to the signal ratio)
How it was run: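 In HEK293T cells bearing the PR-UAS-bla reporter, compound effects on promegestone-driven (1 nM) beta-lactamase expression are assessed after 16 hr using a fluorescent FRET substrate incubated 2 hr at room temperature.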

| SMILES | Potency [1] | Potency [2] | Potency [3] | Potency [4] | Potency [5] | Potency [6] | Potency [7] | Potency [8] | Potency [9] | outcome [10] | Potency [11] | Potency [12] | Potency [13] | Potency [14] | max activation [15] | Potency [16] | Potency [17] |
| --- | --- | --- | --- | --- | --- | --- | --- | --- | --- | --- | --- | --- | --- | --- | --- | --- | --- |
| Nc1ccc2cc3ccccc3cc2c1 | inactive | inactive | inactive | inactive | inactive | inactive | inactive | 27.8 µM (active) and 21.7 µM (active) |  |  |  |  |  |  |  |  |  |
| Cc1cc(OCCOCC[N+](C)(C)Cc2ccccc2)ccc1C(C)(C)CC(C)(C)C | 27.1 µM (active) and 13.3 µM (active) | 43.4 µM (active) and 23.9 µM (active) | 43.4 µM (active) and 23.9 µM (active) |  | 43 µM (active) |  | 54.2 µM (active) | inactive | inactive | inactive | inactive | inactive | 54.2 µM (active) | 17.7 µM (active) and 13.8 µM (active) |  |  |  |
| CC1COc2c(N3CCN(C)CC3)c(F)cc3c(=O)c(C(=O)O)cn1c23 (stereo not given) | inactive | inactive | inactive | inactive | inactive | inactive | inactive |  | inactive | inactive | inactive | inactive | inactive | inactive | -3.36% (inactive) |  |  |
| CN1C(=O)c2ccc([N+](=O)[O-])cc2C1=O | inactive | inactive | inactive |  | inactive |  | inactive |  |  | inactive | inactive | inactive | inactive |  |  | inactive |  |
| CC(C)(C)NC(=O)[C@@H]1CN(Cc2cccnc2)CCN1C[C@@H](O)C[C@@H](Cc1ccccc1)C(=O)N[C@H]1c2ccccc2C[C@H]1O | inactive | inactive | inactive | inactive | inactive | inactive | inactive |  | inactive |  |  |  | inactive |  | 4.92% (inactive) |  |  |
| c1ccc2c(c1)-c1cccc3c1c-2cc1ccccc13 | inactive | inactive | inactive | inactive | 47.4 µM (active) |  | inactive | 29.9 µM (active) and 21.7 µM (active) |  |  |  |  | inactive | 27.6 µM (active) and inactive |  | inactive |  |
| COc1ccc(CCN(C)CCCC(C#N)(c2ccc(OC)c(OC)c2)C(C)C)cc1OC (stereo not given) | inactive |  | inactive |  |  |  |  |  |  |  | inactive | inactive |  | inactive |  | inactive |  |
| CCc1cc(C(C)(C)C)c(O)c(C(C)(C)C)c1 | inactive | inactive | inactive | inactive | inactive | inactive | inactive | inactive and 34.4 µM (active) | inactive |  | inactive | inactive | inactive | inactive |  | inactive |  |
| COC(=O)[C@H]1[C@H]2C[C@@H]3c4[nH]c5cc(OC)ccc5c4CCN3C[C@H]2C[C@@H](OC(=O)c2cc(OC)c(OC)c(OC)c2)[C@@H]1OC | inactive | inactive | inactive |  | 30.6 µM (active) and 39.7 µM (active) and inactive | inactive | 44.5 µM (active) and inactive |  | inactive |  |  |  | 39.7 µM (active) and inactive | 28.2 µM (active) and 9.19 µM (active) |  | inactive | inactive |
